Laboratory results taken from the supplement of paper PMC8975748.
Structures can show the parent of a compound that is named as a salt. ± gives the standard deviation of the averaged measurements.

Columns and labels:
[1] = test system: Saccharomyces cerevisiae BY4741 SeMeCo community; experiment: mean cell size (pixel area) (pixels); higher = larger cells; settings: 10 µM; 24 h; SM minimal medium
In short: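 Yeast cells were fixed with paraformaldehyde, imaged by automated confocal microscopy and analysed in Harmony to obtain mean cell pixel area per well. They came from a four-plasmid fluorescent Saccharomyces cerevisiae BY4741 community, each plasmid complementing one auxotrophy and carrying a fluorescent marker. Before imaging, 70 µl of culture at OD600 = 0.3 was incubated for 24 h in SM medium in 384-well plates predosed acoustically with drug (final 10 µM). Values are means of 3 replicates. Same SeMeCo high-content imaging drug screen: Selleck FDA-approved drugs at 10 µM, 24 h in SM medium, 384-well plates, 3 replicates.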

[2] = test system: Saccharomyces cerevisiae BY4741 SeMeCo community; experiment: z-score of prototroph abundance vs DMSO median; higher = larger share of this subpopulation than in DMSO controls; settings: 10 µM; 24 h; SM minimal medium; subpopulation (auxotrophy): Prototroph
In short: (§1)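 Subpopulation abundance was reported as a z-score against the median of vehicle wells. The Saccharomyces cerevisiae BY4741 community, carrying four plasmids that each restored one auxotrophy and encoded a distinct fluorescent protein, was grown 24 h in minimal SM medium in 384-well plates holding library drugs at 10 µM final. Cells were paraformaldehyde-fixed and imaged by automated confocal microscopy, with single-auxotroph fluorescent strains used for thresholds and autofluorescence correction.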

[3] = test system: Saccharomyces cerevisiae BY4741 SeMeCo community; experiment: z-score of subpopulation abundance vs DMSO median, subpopulation auxotrophic for M; higher = larger share of this subpopulation than in DMSO controls; settings: 10 µM; 24 h; SM minimal medium; subpopulation (auxotrophy): M
In short: as §1

[4] = test system: Saccharomyces cerevisiae BY4741 SeMeCo community; experiment: z-score of subpopulation abundance vs DMSO median, subpopulation auxotrophic for L; higher = larger share of this subpopulation than in DMSO controls; settings: 10 µM; 24 h; SM minimal medium; subpopulation (auxotrophy): L
In short: as §1

[5] = test system: Saccharomyces cerevisiae BY4741 SeMeCo community; experiment: z-score of subpopulation abundance vs DMSO median, subpopulation auxotrophic for U; higher = larger share of this subpopulation than in DMSO controls; settings: 10 µM; 24 h; SM minimal medium; subpopulation (auxotrophy): U
In short: as §1

[6] = test system: Saccharomyces cerevisiae BY4741 SeMeCo community; experiment: z-score of subpopulation abundance vs DMSO median, subpopulation auxotrophic for H; higher = larger share of this subpopulation than in DMSO controls; settings: 10 µM; 24 h; SM minimal medium; subpopulation (auxotrophy): H
In short: as §1

[7] = test system: Saccharomyces cerevisiae BY4741 SeMeCo community; experiment: z-score of subpopulation abundance vs DMSO median, subpopulation auxotrophic for LU; higher = larger share of this subpopulation than in DMSO controls; settings: 10 µM; 24 h; SM minimal medium; subpopulation (auxotrophy): LU
In short: as §1

[8] = test system: Saccharomyces cerevisiae BY4741 SeMeCo community; experiment: z-score of subpopulation abundance vs DMSO median, subpopulation auxotrophic for LM; higher = larger share of this subpopulation than in DMSO controls; settings: 10 µM; 24 h; SM minimal medium; subpopulation (auxotrophy): LM
In short: as §1

[9] = test system: Saccharomyces cerevisiae BY4741 SeMeCo community; experiment: z-score of subpopulation abundance vs DMSO median, subpopulation auxotrophic for UM; higher = larger share of this subpopulation than in DMSO controls; settings: 10 µM; 24 h; SM minimal medium; subpopulation (auxotrophy): UM
In short: as §1

[10] = test system: Saccharomyces cerevisiae BY4741 SeMeCo community; experiment: z-score of subpopulation abundance vs DMSO median, subpopulation auxotrophic for HL; higher = larger share of this subpopulation than in DMSO controls; settings: 10 µM; 24 h; SM minimal medium; subpopulation (auxotrophy): HL
In short: as §1

[11] = test system: Saccharomyces cerevisiae BY4741 SeMeCo community; experiment: z-score of subpopulation abundance vs DMSO median, subpopulation auxotrophic for HLU; higher = larger share of this subpopulation than in DMSO controls; settings: 10 µM; 24 h; SM minimal medium; subpopulation (auxotrophy): HLU
In short: as §1

[12] = test system: Saccharomyces cerevisiae BY4741 SeMeCo community; experiment: z-score of subpopulation abundance vs DMSO median, subpopulation auxotrophic for HLM; higher = larger share of this subpopulation than in DMSO controls; settings: 10 µM; 24 h; SM minimal medium; subpopulation (auxotrophy): HLM
In short: as §1

[13] = test system: Saccharomyces cerevisiae BY4741 SeMeCo community; experiment: z-score of subpopulation abundance vs DMSO median, subpopulation auxotrophic for HUM; higher = larger share of this subpopulation than in DMSO controls; settings: 10 µM; 24 h; SM minimal medium; subpopulation (auxotrophy): HUM
In short: as §1

[14] = test system: Saccharomyces cerevisiae BY4741 SeMeCo community; experiment: z-score of subpopulation abundance vs DMSO median, subpopulation auxotrophic for HLUM; higher = larger share of this subpopulation than in DMSO controls; settings: 10 µM; 24 h; SM minimal medium; subpopulation (auxotrophy): HLUM
In short: as §1

[15] = test system: Saccharomyces cerevisiae BY4741 SeMeCo community; experiment: z-score of subpopulation abundance vs DMSO median, subpopulation auxotrophic for LUM; higher = larger share of this subpopulation than in DMSO controls; settings: 10 µM; 24 h; SM minimal medium; subpopulation (auxotrophy): LUM
In short: as §1

[16] = test system: Saccharomyces cerevisiae BY4741 SeMeCo community; experiment: z-score of subpopulation abundance vs DMSO median, subpopulation auxotrophic for HU; higher = larger share of this subpopulation than in DMSO controls; settings: 10 µM; 24 h; SM minimal medium; subpopulation (auxotrophy): HU
In short: as §1

[17] = test system: Saccharomyces cerevisiae BY4741 SeMeCo community; experiment: z-score of subpopulation abundance vs DMSO median, subpopulation auxotrophic for HM; higher = larger share of this subpopulation than in DMSO controls; settings: 10 µM; 24 h; SM minimal medium; subpopulation (auxotrophy): HM
In short: as §1

SMILES | mean cell size [1] | z-score of prototroph abundance [2] | z-score of subpopulation abundance [3] | z-score of subpopulation abundance [4] | z-score of subpopulation abundance [5] | z-score of subpopulation abundance [6] | z-score of subpopulation abundance [7] | z-score of subpopulation abundance [8] | z-score of subpopulation abundance [9] | z-score of subpopulation abundance [10] | z-score of subpopulation abundance [11] | z-score of subpopulation abundance [12] | z-score of subpopulation abundance [13] | z-score of subpopulation abundance [14] | z-score of subpopulation abundance [15] | z-score of subpopulation abundance [16] | z-score of subpopulation abundance [17]
COc1cccc(CCc2ccccc2OCC(CN(C)C)OC(=O)CCC(=O)O)c1 (centres undefined) [Sarpogrelate hydrochloride] | 12.3 ± 0.35 | 0.79 | -0.54 | -0.31 | -0.21 | -0.59 | -0.09 | -0.29 | 0.14 | -0.5 | -0.99 | -0.89 | -0.04 | -0.48 | – | – | –
C[C@]12CC[C@@H]3c4ccc(O)cc4CC[C@H]3[C@@H]1C[C@@H](O)[C@@H]2O [Estriol] | 12.41 ± 0.12 | 0.65 | -0.11 | 0.63 | -0.19 | – | -0.08 | 0.01 | -0.62 | -0.01 | -0.08 | 0.3 | -0.83 | – | -0.23 | – | –
CC1(C)S[C@@H]2[C@H](NC(=O)[C@H](N)c3ccccc3)C(=O)N2[C@H]1C(=O)OCOC(=O)[C@@H]1N2C(=O)C[C@H]2S(=O)(=O)C1(C)C [Sultamicillin Tosylate] | 12.28 ± 0.1 | – | 0.72 | -0.36 | – | -0.32 | -0.03 | -0.09 | 0.25 | 0.21 | -0.45 | -0.09 | 0.26 | -0.64 | -0.41 | 0.19 | –
C[C@H](Nc1ncnc2nc[nH]c12)c1cc2cccc(Cl)c2c(=O)n1-c1ccccc1 [Duvelisib (IPI-145, INK1197)] | 12.37 ± 0.1 | -0.55 | -0.39 | 1.3 | – | 0.93 | 1.28 | 0.42 | -0.3 | 0.33 | 0.95 | 0.18 | -0.67 | 0.98 | 0.56 | -0.03 | –
NCCc1ccc(O)c(O)c1 [Dopamine HCl] | 12.4 ± 0.15 | 1.09 | -0.7 | -1.11 | – | -0.34 | -0.45 | -0.73 | -0.71 | -1.06 | -0.89 | -0.89 | -0.77 | -0.04 | -0.34 | -0.79 | –
CCC1=C(C)CN(C(=O)NCCc2ccc(S(=O)(=O)NC(=O)N[C@H]3CC[C@H](C)CC3)cc2)C1=O [Glimepiride] | 12.5 ± 0.2 | -0.13 | -0.24 | 0.24 | -0.47 | – | -0.1 | 0.34 | 0.19 | – | 0.26 | 0.03 | 0.42 | – | -0.01 | 0.22 | –
O=C(O)c1cc(/N=N/c2ccc(O)c(C(=O)O)c2)ccc1O [Olsalazine Sodium] | 12.63 ± 0.099 | 1.33 | -0.62 | -0.47 | -0.08 | -0.62 | -0.37 | – | -1.01 | -0.76 | -1.31 | -1.25 | -0.73 | -0.84 | -0.7 | -0.74 | -1.16
C=CCN1CCCC1CNC(=O)c1cc2nn[nH]c2cc1OC (centres undefined) [Alizapride HCl] | 12.3 ± 0.14 | -0.2 | -0.5 | 0.16 | 0.74 | -0.87 | 0.9 | – | 0.58 | -0.36 | 0.1 | -0.44 | 0 | 0.23 | 0.44 | 0.88 | -0.31
CC(=O)O[C@]1(C(C)=O)CC[C@H]2[C@@H]3C[C@H](C)C4=CC(=O)CC[C@]4(C)[C@H]3CC[C@@]21C [Medroxyprogesterone acetate] | 12.6 ± 0.18 | 0.03 | 0.21 | -0.93 | 0.34 | 0.12 | 0.01 | -0.1 | 0.34 | -0.1 | -0.17 | -0.12 | -0.19 | – | -0.28 | 0.62 | –
Cc1onc(-c2c(Cl)cccc2Cl)c1C(=O)N[C@@H]1C(=O)N2[C@@H]1SC(C)(C)[C@@H]2C(=O)O [Dicloxacillin Sodium] | 12.4 ± 0.18 | 0.04 | -0.23 | 1.32 | -0.31 | 0.19 | 0.85 | – | -0.45 | -0.68 | -0.51 | -0.56 | -0.11 | 1.07 | 0.88 | -0.23 | -0.31
CCCCC(F)(F)[C@@]1(O)CC[C@H]2[C@@H](CC(=O)[C@@H]2CCCCCCC(=O)O)O1 [Lubiprostone] | 12.6 ± 0.28 | 1.04 | -0.11 | -1.05 | 0.27 | -0.12 | -0.53 | -1.08 | -0.29 | -0.29 | -0.93 | -1.01 | -1.08 | -0.37 | – | -0.05 | –
CC(C(=O)O)c1ccc(C(=O)c2cccs2)cc1 (centres undefined) [Suprofen] | 12.4 ± 0.17 | – | -0.68 | 0.48 | -0.1 | -0.25 | -0.41 | 0.42 | -0.8 | -0.36 | 0.03 | -0.28 | -1.16 | -0.2 | -0.07 | -0.02 | –
Cc1c[nH]c(=O)[nH]c1=O [Thymine] | 12.4 ± 0.22 | -0.52 | 0.85 | 0.24 | 0.76 | -0.36 | 0.49 | – | 0.58 | -0.04 | 0.71 | 0.64 | 0.09 | 0.51 | 0.24 | 0.14 | 0.33
C1CCN2C[C@@H]3C[C@@H](CN4CCCC[C@@H]34)[C@H]2C1 [(-)-Sparteine Sulfate] | 12.2 ± 0.3 | 0.31 | -0.03 | -0.01 | -0.7 | 1.38 | -0.85 | – | 0.01 | 1.4 | -0.52 | -0.86 | 0.1 | -0.92 | -0.1 | -0.03 | 0.08
